# Measured values taken from PubChem BioAssay (NCI).
# This is part of a sample that, as a whole, favours compounds with a hit. Of some 83,000 tested, about 20% had one in any assay.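 Each cell line was grown in a 96-well plate and treated with one concentration of compound for 48 hours. Values below 10 were considered active.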 Unmarked numbers belong to inactive results. Activity calls are given as the source filed them.
# Experiments:
# Test in all cases: NCI-60 one-dose screen, 48 h (100 = growth as untreated, 0 = no growth, -100 = all killed)
# Settings in all cases: 10 µM unless noted
# [1] = test system: SK-MEL-2 melanoma
# [2] = test system: EKVX NSCLC
# [3] = test system: SN12C renal
# [4] = test system: CAKI-1 renal
# [5] = test system: A498 renal
# [6] = test system: CCRF-CEM leukemia
# [7] = test system: MOLT-4 leukemia
# [8] = test system: SR leukemia
# [9] = test system: RPMI-8226 leukemia
# [10] = test system: OVCAR-8 ovarian
# [11] = test system: OVCAR-4 ovarian
# [12] = test system: SK-OV-3 ovarian
# [13] = test system: OVCAR-3 ovarian
# [14] = test system: HS 578T breast
# [15] = test system: NCI/ADR-RES ovarian
# [16] = test system: UO-31 renal
# [17] = test system: TK-10 renal
# [18] = test system: ACHN renal
# [19] = test system: OVCAR-5 ovarian
# [20] = test system: IGROV1 ovarian
Structure (SMILES),growth [1],growth [2] [%],growth [3],growth [4],growth [5],growth [6],growth [7],growth [8],growth [9],growth [10],growth [11],growth [12],growth [13],growth [14],growth [15],growth [16],growth [17],growth [18],growth [19],growth [20]
COc1cc(C2CC(c3ccc4c(c3)OCO4)=NN2C(C)=O)cc(OC)c1OC (configuration not stated),28.5%,38.7,46.3%,2.4% (active),28.8%,16%,36%,19.9%,39.2%,42%,54.5%,10.6%,-5.71% (active),-7.69% (active),4% (active),–,–,–,–,–
CN1CCN(Cc2ccc(NC(=O)c3nc4ccc5[nH]ncc5c4c4c3CCC4)cc2C(F)(F)F)CC1,104%,–,-82.7% (active),-97.4% (active),84.6%,-9.12% (active),-38.7% (active),-31.6% (active),-37% (active),-53.8% (active),68.3%,93.8%,-91.3% (active),85.9%,-40.8% (active),-96.3% (active),-91.2% (active),-99.6% (active),3.19% (active),-80.9% (active)
O=C(/C=C/c1ccccc1)c1cccc(O)c1,115%,108,–,–,114%,–,86.7%,6.27% (active),-37.8% (active),86.5%,106%,104%,–,110%,103%,72.6%,109%,–,–,82%
COc1cc(-c2nn(-c3cccc(NC(=O)c4ccc(Cl)c(C(F)(F)F)c4)c3)cc2-c2ccncc2)ccc1Cl,18.9%,–,57.3%,61.1%,11.8%,12.4%,20.3%,–,25.4%,38.9%,66%,64.3%,19.5%,34.7%,13.4%,37.1%,69.5%,39.1%,91.3%,48.9%
COc1cc(-c2nn(-c3cccc(NC(=O)c4cccc(C(F)(F)F)c4)c3)cc2-c2ccncc2)ccc1Cl,-38.6% (active),–,34.4%,44.7%,-19% (active),3.1% (active),8.63% (active),–,-1.13% (active),11.8%,46.5%,7.18% (active),-25.6% (active),-5.69% (active),2.75% (active),25.1%,8.08% (active),31.6%,49.3%,34%
Brc1ccc(-c2[nH]ncc2-c2c[nH]c3ccccc23)cc1,109%,–,88.5%,86.7%,65.1%,54.7%,70.3%,100%,81.8%,96.4%,86.3%,103%,97.3%,88.3%,101%,57.4%,129%,96.5%,97.7%,91.1%
O=S(=O)(NCCNc1nccc(-c2c(-c3ccc(O)cc3)nc3sccn23)n1)c1cccc2ccccc12,124%,–,97.7%,99.7%,104%,97.8%,87.6%,–,92.5%,95.4%,91.6%,106%,117%,110%,102%,85.1%,98.2%,107%,114%,105%
COc1ccc(C2C=C(c3ccc(OC)c(OC)c3)N=C3SC=C(C)N32)c(Br)c1 (configuration not stated),101%,–,108%,99.9%,115%,101%,84%,–,102%,99.2%,99.6%,107%,112%,116%,113%,94.8%,107%,95%,92.8%,105%
CCCCCCCCCCCCCCCCNC(=O)OC(C)C,58.7%,22.8,64.3%,28.5%,75.1%,7.75% (active),7.03% (active),–,80.1%,63.8%,-39.2% (active),69.7%,19.5%,78.2%,65.9%,–,–,–,–,–
COc1cc(NCCCCCN)c2ncccc2c1,126%,113,–,96.7%,116%,–,88.3%,70.6%,88.8%,100%,86.8%,109%,–,113%,109%,86.9%,119%,–,–,98%
COc1ccc(/C=C2\CN(Cc3cn(CCNc4ccnc5cc(Cl)ccc45)nn3)C/C(=C\c3ccc(OC)c(OC)c3)C2=O)cc1OC,-19.7% (active),–,-0.659% (active),97.4%,32.5%,0.689% (active),-3.65% (active),–,-1.73% (active),-3.77% (active),29.8%,4.28% (active),-13.9% (active),23.4%,103%,80.5%,8.71% (active),51.4%,18.1%,7.35% (active)
Cc1csc(NC(c2ccccc2)c2c(C)nc3ccccn23)n1 (configuration not stated),107%,–,99.9%,94.5%,70.9%,101%,92.3%,94.9%,79.2%,102%,104%,97.3%,110%,95.5%,99%,76%,111%,102%,101%,108%
O=c1c2sc3ncccc3c2nnn1-c1ccccc1,101%,–,98.7%,93.5%,102%,90.7%,97.7%,–,99%,104%,103%,105%,112%,108%,107%,90.6%,126%,106%,101%,106%
COc1ccc(C(=O)n2nc(/C=C/c3ccc(O)c(OC)c3)cc2/C=C/c2ccc(O)c(OC)c2)cc1,-34.1% (active),–,12.8%,20.4%,-14.8% (active),-11.6% (active),-18.4% (active),-9.23% (active),-27.3% (active),-5.24% (active),-7.85% (active),–,1.05% (active),0.538% (active),26%,-1.75% (active),24.7%,7.64% (active),-18.8% (active),–
C=C(C)[C@@H]1CC[C@]2(C(=O)N3CCNCC3)CC[C@]3(C)[C@H](CC[C@@H]4[C@@]5(C)C/C(=C/c6ccncc6)C(=O)C(C)(C)[C@@H]5CC[C@]43C)[C@@H]12,107%,–,106%,95.6%,111%,101%,95.6%,106%,98.2%,98.2%,98.9%,107%,116%,98.4%,109%,90.3%,102%,103%,105%,103%
COc1cc(-c2nn(-c3cccc(NC(=O)Nc4cc(C(F)(F)F)cc(C(F)(F)F)c4)c3)cc2-c2ccncc2)ccc1Cl,-52.1% (active),–,-8.08% (active),18.5%,-14.6% (active),-27.3% (active),-24.5% (active),–,-11.7% (active),-12.7% (active),17.2%,-9.79% (active),-57.9% (active),-25.8% (active),1.11% (active),-29.2% (active),-26.7% (active),10.5%,16.3%,19.9%
